Active and inactive are the calls of the source.
What was measured:
[1] = optical density shifts of acrAB sulA E. coli – strain DRC41, OD650, 48 h, E. coli filamentation inducer project, primary screen (AID 1152); settings: higher = more signal, called active from +8 up or from −8 down;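 also: E. coli MC1000 strain DRC41 lacking acrAB efflux pump and sulA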
[2] = probe aLefty1 binding on compound microarray – biochemical, small-molecule microarray, 635/667 nm fluorescence, primary screen (AID 1153); settings: higher = more signal;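 also: score merges spot fluorescence with signal-to-noise ratio from the scanned slide images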
[3] = plasmodial surface anion channel blockers, osmotic lysis – cell-based, P. falciparum Indochina, OD700, 1 h, primary screen (AID 1154); settings: P. falciparum Indochina infected RBC osmotic lysis, higher = more signal, called active from +8 up or from −8 down
[4] = plasmodial surface anion channel blockers, osmotic lysis – cell-based, P. falciparum Indochina, OD700, 2 h, primary screen (AID 1155);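 also: lysis reports solute entry through the parasite surface anion channel PSAC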; settings: P. falciparum Indochina infected erythrocytes, higher = more signal, called active from +8 up or from −8 down
[5] = changes in parasitized red cell lysis, either direction – P. falciparum Indochina, OD700, 3 h, PSAC antagonist project, primary screen (AID 1156); settings: P. falciparum-infected erythrocytes, osmotic lysis, higher = more signal, called active from +8 up or from −8 down
[6] = plasmodial surface anion channel blockers, osmotic lysis – cell-based, P. falciparum Indochina, OD700, 18 h, primary screen (AID 1157); settings: P. falciparum Indochina infected erythrocytes, osmotic lysis OD700, 18 h; higher = more signal, called active from +8 up or from −8 down
[7] = S6 kinase pathway phospho-S6 level changes – cell-based, A549, cytoblot, luminescence, serum-stimulated, primary screen (AID 1158); settings: 5 h, higher = more signal;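 also: serum-stimulated A549 lung adenocarcinoma cells; signal is phosphorylated S6 detected by cytoblot immunostaining with HRP secondary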
[8] = target: NADPH oxidase 2 (Homo sapiens) (UniProt P04839); assay: compounds shifting NOX2 Amplex Red fluorescence – cell-based, HEK293-NOX2, PMA-stimulated, NOX inhibitor project, primary screen (AID 1159); settings: 45 min, higher = more signal, called active from +8 up or from −8 down; also: test concentration not given here
Chain of NADPH oxidase 2 (Homo sapiens) (P04839 whole entry, looked up): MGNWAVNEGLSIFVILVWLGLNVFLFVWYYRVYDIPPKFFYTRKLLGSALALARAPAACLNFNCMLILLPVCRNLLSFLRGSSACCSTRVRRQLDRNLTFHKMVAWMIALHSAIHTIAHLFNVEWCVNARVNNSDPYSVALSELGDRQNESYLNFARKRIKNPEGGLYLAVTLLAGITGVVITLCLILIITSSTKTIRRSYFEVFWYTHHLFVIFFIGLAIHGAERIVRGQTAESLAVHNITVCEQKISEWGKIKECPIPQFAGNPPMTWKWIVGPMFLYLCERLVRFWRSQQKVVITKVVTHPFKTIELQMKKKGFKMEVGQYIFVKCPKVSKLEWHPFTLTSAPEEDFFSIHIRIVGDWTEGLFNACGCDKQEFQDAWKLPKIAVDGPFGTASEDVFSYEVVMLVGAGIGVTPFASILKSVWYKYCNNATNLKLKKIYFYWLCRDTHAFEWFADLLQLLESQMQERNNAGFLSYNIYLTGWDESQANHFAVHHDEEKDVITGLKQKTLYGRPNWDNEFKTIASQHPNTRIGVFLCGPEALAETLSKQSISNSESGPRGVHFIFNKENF

[9] = target: NADPH oxidase 4 (Homo sapiens) (UniProt Q9NPH5); assay: compounds shifting NOX4 Amplex Red fluorescence – cell-based, HEK293-NOX4, tetracycline-induced, NOX inhibitor project, primary screen (AID 1160); settings: HEK293-NOX4, Amplex Red H2O2 fluorescence, 45 min; higher = more signal, called active from +8 up or from −8 down
Chain of NADPH oxidase 4 (Homo sapiens) (Q9NPH5 whole entry, looked up): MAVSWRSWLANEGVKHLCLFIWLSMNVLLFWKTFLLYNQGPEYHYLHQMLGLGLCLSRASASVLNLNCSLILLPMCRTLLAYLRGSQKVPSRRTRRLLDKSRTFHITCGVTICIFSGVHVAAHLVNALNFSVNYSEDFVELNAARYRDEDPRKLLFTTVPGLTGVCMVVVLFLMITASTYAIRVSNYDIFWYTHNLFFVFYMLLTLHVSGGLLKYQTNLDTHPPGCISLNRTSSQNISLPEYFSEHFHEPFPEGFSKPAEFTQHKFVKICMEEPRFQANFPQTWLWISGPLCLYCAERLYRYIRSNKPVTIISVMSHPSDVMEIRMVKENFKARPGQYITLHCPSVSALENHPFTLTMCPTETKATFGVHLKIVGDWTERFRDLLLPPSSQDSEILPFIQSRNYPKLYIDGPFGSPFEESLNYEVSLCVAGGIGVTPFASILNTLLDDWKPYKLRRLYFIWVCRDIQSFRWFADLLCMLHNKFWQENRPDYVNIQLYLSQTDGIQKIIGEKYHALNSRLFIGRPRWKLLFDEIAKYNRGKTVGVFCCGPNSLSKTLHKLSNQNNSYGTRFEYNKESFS

[10] = target: NADPH oxidase 5 (Homo sapiens) (UniProt Q96PH1); assay: compounds shifting NOX5 Amplex Red fluorescence – cell-based, HEK293-NOX5, NOX inhibitor project, primary screen (AID 1161); settings: HEK293-NOX5, ionomycin, 45 min, higher = more signal
Chain of NADPH oxidase 5 (Homo sapiens) (Q96PH1 whole entry, looked up): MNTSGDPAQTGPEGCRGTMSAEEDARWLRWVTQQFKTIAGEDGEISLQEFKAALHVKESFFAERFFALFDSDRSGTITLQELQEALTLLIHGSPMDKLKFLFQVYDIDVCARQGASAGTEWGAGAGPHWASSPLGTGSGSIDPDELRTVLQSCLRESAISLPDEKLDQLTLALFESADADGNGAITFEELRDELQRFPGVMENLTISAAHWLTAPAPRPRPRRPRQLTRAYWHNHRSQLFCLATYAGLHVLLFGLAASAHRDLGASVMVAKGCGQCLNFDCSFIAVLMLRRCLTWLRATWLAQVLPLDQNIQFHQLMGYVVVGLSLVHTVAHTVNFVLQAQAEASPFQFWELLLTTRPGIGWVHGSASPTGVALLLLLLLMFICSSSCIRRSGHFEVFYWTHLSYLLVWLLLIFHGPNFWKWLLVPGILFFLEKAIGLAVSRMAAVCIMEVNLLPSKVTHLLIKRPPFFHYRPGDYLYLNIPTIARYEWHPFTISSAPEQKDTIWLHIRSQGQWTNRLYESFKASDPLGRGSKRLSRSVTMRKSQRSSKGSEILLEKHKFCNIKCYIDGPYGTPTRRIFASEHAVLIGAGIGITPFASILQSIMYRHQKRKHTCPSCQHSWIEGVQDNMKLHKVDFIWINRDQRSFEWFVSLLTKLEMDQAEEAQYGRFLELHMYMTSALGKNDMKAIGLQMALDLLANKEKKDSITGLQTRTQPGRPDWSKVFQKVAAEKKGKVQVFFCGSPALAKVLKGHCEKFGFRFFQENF

[11] = compound effects on lung adenocarcinoma cell viability – A549, calcein-AM fluorescence, 48 h, basal, profiling panel (AID 1162); settings: higher = more signal; also: test concentration not given here
[12] = compound effects on differentiated 3T3-L1 adipocyte viability – cell-based, 3T3-L1 adipocytes, calcein-AM fluorescence, 48 h, basal, profiling panel (AID 1163); settings: 3T3-L1 adipocytes viability, higher = more signal; also: test concentration not given here
[13] = compound effects on hepatocellular carcinoma cell viability – HepG2, calcein-AM fluorescence, 48 h, basal, profiling panel (AID 1164); settings: higher = more signal; also: test concentration not given here
[14] = compound effects on multiple myeloma cell viability – MM1S, calcein-AM fluorescence, 48 h, basal, profiling panel (AID 1165); settings: higher = more signal;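 also: viability of MM1S multiple myeloma cells under basal unstimulated conditions; test concentration not given here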
[15] = calcein-AM signal in unstimulated myeloma cells – cell-based, calcein-AM fluorescence, 48 h, PK04 Diversity Set, profiling panel (AID 1166); settings: RPMI8226 myeloma viability, higher = more signal;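 also: cells grown under basal conditions without added stimulus; test concentration not given here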
[16] = JC-1 mitochondrial signal, unstimulated HepG2 cells – cell-based, JC-1 fluorescence, 24 h, 100 nL compound, profiling panel (AID 1167); settings: HepG2 mitochondrial potential, higher = more signal; also: test concentration not given here
[17] = JC-1 mitochondrial signal, unstimulated adipocytes – cell-based, JC-1 fluorescence, 3T3-L1 adipocytes, 24 h, 100 nL compound, profiling panel (AID 1168); settings: JC-1 mitochondrial fluorescence, higher = more signal, called active from +8 up or from −8 down; also: test concentration not given here
[18] = JC-1 mitochondrial signal, unstimulated myeloma cells – cell-based, JC-1 fluorescence, RPMI8226, 24 h, 100 nL compound, profiling panel (AID 1169); settings: JC-1 mitochondrial potential fluorescence, higher = more signal; also: test concentration not given here
[19] = JC-1 mitochondrial signal, unstimulated MM1S myeloma – cell-based, JC-1 fluorescence, 24 h, 100 nL compound, profiling panel (AID 1170); settings: MM1S mitochondrial potential, higher = more signal; also: test concentration not given here
[20] = resazurin metabolic signal in A549 cells – cell-based, resazurin fluorescence, 24 h, PK04 Diversity Set, profiling panel (AID 1171); settings: A549 viability, higher = more signal, called active from +8 up or from −8 down; also: test concentration not given here

SMILES	z-score [1]	composite z-score [2]	z-score [3]	z-score [4]	z-score [5]	z-score [6]	z-score [7]	z-score [8]	z-score [9]	z-score [10]	z-score [11]	z-score [12]	z-score [13]	z-score [14]	z-score [15]	z-score [16]	z-score [17]	z-score [18]	z-score [19]	z-score [20]
CC(C)(C)OC(=O)CC[C@@]1(C(=O)N2CCCCC2)N=C(c2ccc(OCCCO)cc2)O[C@@H]1c1ccccc1	-0.56 (inactive)	0.349	26.6 (active)	19.2 (active)	1.79 (inactive)	2.14 (inactive)	-0.354	-2.08 (inactive)	1.7 (inactive)	0.0911	-0.637	0.452	0.644	-1.99	-2.22	1.59	0.0803 (inactive)	-0.636	0.0287	0.894 (inactive)
Cc1ccc(S[C@]2(C(=O)O)CC(=O)N(C(C)C)[C@@H]2c2ccc(CO)cc2)cc1	1.99 (inactive)	-0.668	1.05 (inactive)	-0.354 (inactive)	-1.28 (inactive)	-0.951 (inactive)	2.66	0.149 (inactive)	-0.716 (inactive)	-0.877	0.716	1.07	1.19	0.266	0.535	1.36	-0.285 (inactive)	0.00862	-0.317	-0.831 (inactive)
CO[C@H]1O[C@H](CO)[C@@H](OC(=O)Nc2cccc(F)c2)[C@H](OC(=O)Nc2ccccc2)[C@H]1OC(=O)Nc1ccccc1	-0.198 (inactive)	0.435	4.41 (inactive)	1.13 (inactive)	-0.711 (inactive)	0.986 (inactive)	0.627	-6.46 (inactive)	-1.09 (inactive)	-2.13	-2.2	1.33	-2.94	-1.53	-4.26	-0.389	0.518 (inactive)	-1.33	-0.561	-3.72 (inactive)
CCCCCCc1nc(-c2ccc(-c3ccc(Cl)c(Cl)c3)o2)cc2c1[Si](C(C)C)(C(C)C)O[C@H]2c1ccccc1	0.321 (inactive)	-0.598	0.439 (inactive)	0.0435 (inactive)	1.47 (inactive)	0.333 (inactive)	0.205	-1.24 (inactive)	-1.44 (inactive)	-1.49	-0.793	-0.0866	-1.08	-0.373	0.568	0.474	-0.0412 (inactive)	0.278	-0.284	1.19 (inactive)
O=C1C2C=CC(C(O)COCc3ccccc3)N(Nc3ccc([N+](=O)[O-])cc3)C2C(=O)N1c1ccccc1 (stereo not given)	0.383 (inactive)	0.447	9.2 (active)	0.581 (inactive)	-0.214 (inactive)	-0.809 (inactive)	0.213	-0.51 (inactive)	-0.338 (inactive)	0.629	-0.26	0.619	-0.617	-0.105	-0.0326	-1.26	-1.67 (inactive)	-0.25	-1.01	0.315 (inactive)
Cc1c(NC(=O)/C(C#N)=C/c2cccc([N+](=O)[O-])c2)c(=O)n(-c2ccccc2)n1C	0.969 (inactive)	-0.173	0.468 (inactive)	-0.376 (inactive)	-0.451 (inactive)	-0.481 (inactive)	2.39	-1.36 (inactive)	-0.497 (inactive)	0.864	4.01	1.31	0.461	0.943	2.4	0.69	-1.08 (inactive)	-0.122	-0.054	-0.133 (inactive)
C=CCN1C(=O)[C@]2(O[C@H](CCO)[C@@H]([Si](C)(C)c3ccc(OC)cc3)[C@@H]2C)c2cc(N(C=O)c3ccccc3)ccc21	0.35 (inactive)	0.0774	9.23 (active)	3.66 (inactive)	-0.452 (inactive)	2.29 (inactive)	1.53	0.474 (inactive)	0.446 (inactive)	0.327	-3.81	0.532	-4.8	-3.05	-4.39	-1.98	-0.422 (inactive)	-0.993	-2.23	-5.28 (inactive)
CC(=O)n1cc(C(O)C2C=CC3C(=O)NC(=O)C3N2Nc2ccccn2)c2ccccc21 (stereo not given)	-0.734 (inactive)	-0.101	0.625 (inactive)	0.827 (inactive)	-0.313 (inactive)	0.679 (inactive)	-0.612	-1.68 (inactive)	-2.41 (inactive)	-1.58	-0.407	-1.52	-0.252	0.0238	0.102	-0.743	-0.424 (inactive)	0.634	-0.0433	-1.02 (inactive)
COCCCNC(=O)[C@@]1(Sc2ccc(C)cc2)CC(=O)N(Cc2ccccc2Cl)[C@@H]1c1ccc(CO)cc1	0.864 (inactive)	-0.0011	0.38 (inactive)	-0.91 (inactive)	0.712 (inactive)	-1.83 (inactive)	2.14	-2.58 (inactive)	-1.22 (inactive)	-2.91	0.102	0.381	-0.646	0.661	-0.218	-0.627	-0.554 (inactive)	0.118	-2.29	1.76 (inactive)

— PubChem BioAssay
